Measured values as given in the supplement of paper PMC6522484.
± gives the standard deviation of the averaged measurements.

What was measured:
[1] = tested on: DLD1; assay: cell viability (CellTiter-Glo) relative to plate median (fraction of plate median); higher = more viable cells; settings: 5 µM; treatment time 24 h; reporter: 7TFP
In short: (§1)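 For this screen, colorectal cancer cell lines carrying stable lentiviral TCF/Wnt firefly luciferase reporters, either 7TFP or TCF4/Wnt, were seeded into 384-well plates. A day's wait of 24 h preceded addition of library compounds at a final 5 µM, which stayed on the cells for 24 h. Firefly luciferase or CellTiterGlo luminescence, read on parallel plates, was normalised to the plate median per well, and the reported value is the mean of two independent replicates.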

[2] = tested on: HCT116; assay: as above; settings: 5 µM; treatment time 24 h; reporter: TCF4/Wnt
In short: as §1

[3] = tested on: SW480; assay: as above; settings: 5 µM; treatment time 24 h; reporter: 7TFP
In short: as §1

[4] = tested on: DLD1; assay: TCF/Wnt firefly luciferase reporter signal relative to plate median (fraction of plate median); higher = higher Wnt reporter signal; settings: 5 µM; treatment time 24 h; reporter: 7TFP
In short: as §1

[5] = tested on: SW480; assay: as above; settings: 5 µM; treatment time 24 h; reporter: 7TFP
In short: as §1

Structure (SMILES) | cell viability [1] | cell viability [2] | cell viability [3] | TCF/Wnt firefly luciferase reporter signal [4] | TCF/Wnt firefly luciferase reporter signal [5]
COc1ccc([C@H]2Oc3c(I)c(OC)cc(OC)c3C[C@@H]2O)cc1OC | 0.912 ± 0.011 | 0.89 ± 0.0071 | 1 ± 0.042 | 0.959 ± 0.2 | 1.07 ± 0.23
CCCN1C[C@H](CSC)C[C@@H]2c3cccc4[nH]cc(c34)C[C@H]21 | 0.934 ± 0.0057 | 0.986 ± 0.049 | 0.863 ± 0.086 | 1 | 1.015 ± 0.0071
CCCC(C)C1(CC)C(=O)NC(=O)NC1=O (stereo not given) | 1 ± 0.079 | 0.981 ± 0.02 | 0.978 ± 0.0014 | 0.948 ± 0.018 | 0.933 ± 0.11
CC1(C)C(=O)C=C[C@@]2(C)C1=C(O)C(=O)[C@]1(C)[C@@H]2CC[C@@]2(C)[C@H](c3ccoc3)C[C@H]3O[C@]321 | 0.925 ± 0.029 | 1.13 ± 0.057 | 0.91 ± 0.034 | 0.986 ± 0.062 | 1.02 ± 0.055
OC[C@@H]1CCCN2CCCC[C@H]12 | 1.04 ± 0.014 | 1 ± 0.053 | 0.995 ± 0.036 | 0.898 ± 0.14 | 0.964 ± 0.065
C=C1C2CC[C@@]3(C)[C@H](c4ccoc4)OC(=O)C[C@]13O[C@H]1CC(=O)C(C)(C)[C@H](C(OC(C)=O)C(=O)OC)[C@@]21C (stereo not given in full) | 1.025 ± 0.0071 | 1.13 ± 0.057 | 1 ± 0.014 | 1.16 ± 0.057 | 0.826 ± 0.048
O=P1(N(CCCl)CCCl)NCCCO1 (stereo not given) | 1.03 ± 0.035 | 0.955 ± 0.015 | 0.959 ± 0.051 | 1.1 ± 0.18 | 0.92 ± 0.014
Nc1ccc([As](=O)(O)O)cc1 | 1.01 ± 0.021 | 1.09 ± 0.092 | 0.941 ± 0.04 | 0.976 ± 0.063 | 0.962 ± 0.028
O=C1NC(=O)C(=O)C(=O)N1 | 1.01 ± 0.057 | 0.935 ± 0.063 | 0.945 ± 0.014 | 0.829 ± 0.03 | 0.901 ± 0.064
N#Cc1nn(-c2c(Cl)cc(C(F)(F)F)cc2Cl)c(N)c1[S+]([O-])C(F)(F)F (stereo not given) | 1.02 ± 0.045 | 1.04 ± 0.028 | 1.005 ± 0.0071 | 1.01 ± 0.05 | 1.015 ± 0.0071
COc1cc([C@@H]2c3cc4c(cc3[C@@H](O)[C@H]3COC(=O)[C@H]23)OCO4)cc(OC)c1O | 0.952 ± 0.082 | 0.613 ± 0.12 | 1.06 ± 0.021 | 0.785 ± 0.17 | 0.742 ± 0.084
[N-]=[N+]=CC(=O)OC[C@H](N)C(=O)O | 0.717 ± 0.18 | 0.887 ± 0.092 | 1.07 ± 0.028 | 0.977 ± 0.047 | 0.989 ± 0.044
COc1ccc2c(c1OC)C(=O)O[C@@H]2[C@H]1c2cc3c(cc2CCN1C)OCO3 | 1.05 ± 0.042 | 1.1 ± 0.078 | 1.1 ± 0.035 | 1.18 ± 0.05 | 1.04 ± 0.097
C[C@H]1CC[C@]2(NC1)O[C@H]1C[C@H]3[C@@H]4CC[C@H]5C[C@@H](O)CC[C@]5(C)[C@H]4CC[C@]3(C)[C@H]1[C@@H]2C | 0.956 ± 0.076 | 1.01 ± 0.052 | 0.988 ± 0.06 | 1.03 ± 0.035 | 1.09 ± 0.057
